Measured values published in the supplement of paper PMC10037445.
Several values for one entry are separate records, joined by “and”; a condition that tells them apart may be missing. Identical values can stand only once. In all, about 2,900 compounds were measured (“NF-kB SEAP reporter activity, fold change vs agonist alone”: median about 0.99, highest 2% from about 2.6 on). The entries come from a sample that favours the highest values as a whole.

Legend:
[1] = system: RAW-Dual; test: NF-kB SEAP reporter activity, fold change vs agonist alone; cytotoxicity flag (confluency mask): not cytotoxic; higher = enhanced NF-kB activity
Summary of the method: (§1)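 Library stock was pin-tooled at 50 nL into 384-well plates of RAW-Dual macrophages (50,000 cells/well, DMEM), followed 1 h later by a PRR agonist, and the cells were kept at 37 °C, 5% CO2. Supernatant collected after 20 hours was read for IRF by QuantiLuc luminescence and for NF-κB by QuantiBlue absorbance at 620 nm. Reporter activity is fold change over agonist-alone wells, and a well counted as cytotoxic when its IncuCyte confluency was below 70% of agonist controls in both mask sets.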

[2] = system: RAW-Dual; test: NF-kB SEAP reporter activity, fold change vs agonist alone; higher = enhanced NF-kB activity; settings: library stock concentration (final ~1000-fold dilution): 10 mM
Summary of the method: as §1

[3] = system: RAW-Dual; test: NF-kB SEAP reporter activity, fold change vs agonist alone; cytotoxicity flag (confluency mask): cytotoxic (confluency <70% of control); higher = enhanced NF-kB activity
Summary of the method: as §1

[4] = agonist: ODN 1826 (TLR9) 0.5 ug/mL
[5] = agonist: Pam2CSK4 (TLR2/6) 0.1 ug/mL
[6] = agonist: Pam3CSK4 (TLR2/1) 0.1 ug/mL
[7] = cytotoxicity flag (confluency mask): not cytotoxic, agonist: Imiquimod (TLR7) […]
[8] = cytotoxicity flag (confluency mask): not cytotoxic, agonist: MPLA (TLR4) […]
[9] = cytotoxicity flag (confluency mask): cytotoxic (confluency <70% of control), agonist: Imiquimod (TLR7) […]
[10] = cytotoxicity flag (confluency mask): cytotoxic (confluency <70% of control), agonist: MPLA (TLR4) […]

## COc1ccc2c(c1O)-c1c(O)c(OC)cc3c1C(C2)[N+](C)(C)CC3 (stereo unspecified) (library stock concentration (final ~1000-fold dilution): 10 mM)
[1]; agonist: LPS (TLR4) 0.1 ug/mL
  NF-kB SEAP reporter activity: 1.1 and 1.18
[1]; [4]
  NF-kB SEAP reporter activity: 0.935 and 1.11
[1]; [5]
  NF-kB SEAP reporter activity: 1.01 and 1.08
[1]; [6]
  NF-kB SEAP reporter activity: 0.967 and 1.08

## CC(C)(NS(=O)(=O)c1ccc2c(Cl)cnc(NC(=N)N)c2c1)C(=O)O.Cl
[2]; [7]
  NF-kB SEAP reporter activity: 0.99
[2]; [8]
  NF-kB SEAP reporter activity: 0.923

## CC(C)(NS(=O)(=O)c1ccc2c(Cl)cnc(NC(=N)N)c2c1)C(=O)O.Cl (library stock concentration (final ~1000-fold dilution): 10 mM)
[1]; agonist: LPS (TLR4) 0.1 ug/mL
  NF-kB SEAP reporter activity: 1.1
[1]; [4]
  NF-kB SEAP reporter activity: 1.01
[1]; [5]
  NF-kB SEAP reporter activity: 0.913
[1]; [6]
  NF-kB SEAP reporter activity: 0.764

## Cl.Nc1ncccc1-c1nc2ccc(-c3ccccc3)nc2n1-c1ccc(C2(N)CCC2)cc1 (library stock concentration (final ~1000-fold dilution): 10 mM)
[3]; agonist: LPS (TLR4) 0.1 ug/mL
  NF-kB SEAP reporter activity: 0.954
[3]; [4]
  NF-kB SEAP reporter activity: 0.218
[3]; [5]
  NF-kB SEAP reporter activity: 0.921
[3]; [6]
  NF-kB SEAP reporter activity: 1.38

## Cl.Nc1ncccc1-c1nc2ccc(-c3ccccc3)nc2n1-c1ccc(C2(N)CCC2)cc1
[2]; [9]
  NF-kB SEAP reporter activity: 1.7
[2]; [10]
  NF-kB SEAP reporter activity: 1.8

## COc1cc2c(cc1OC)C1CC(OC(=O)C(N)C(C)C)C(CC(C)C)CN1CC2.Cc1ccc(S(=O)(=O)O)cc1.Cc1ccc(S(=O)(=O)O)cc1 (stereo unspecified) (library stock concentration (final ~1000-fold dilution): 10 mM)
[1]; agonist: LPS (TLR4) 0.1 ug/mL
  NF-kB SEAP reporter activity: 1.11
[1]; [4]
  NF-kB SEAP reporter activity: 0.207
[1]; [5]
  NF-kB SEAP reporter activity: 0.856
[1]; [6]
  NF-kB SEAP reporter activity: 0.889

## COc1cc2c(cc1OC)C1CC(OC(=O)C(N)C(C)C)C(CC(C)C)CN1CC2.Cc1ccc(S(=O)(=O)O)cc1.Cc1ccc(S(=O)(=O)O)cc1 (stereo unspecified)
[2]; [7]
  NF-kB SEAP reporter activity: 1.07
[2]; [8]
  NF-kB SEAP reporter activity: 1.11

## CC1CCN(C(=O)CC#N)CC1N(C)c1ncnc2[nH]ccc12 (stereo unspecified) (library stock concentration (final ~1000-fold dilution): 10 mM)
[1]; agonist: LPS (TLR4) 0.1 ug/mL
  NF-kB SEAP reporter activity: 0.799
[1]; [4]
  NF-kB SEAP reporter activity: 1.27
[1]; [5]
  NF-kB SEAP reporter activity: 1.33
[1]; [6]
  NF-kB SEAP reporter activity: 1.51

## CC1CCN(C(=O)CC#N)CC1N(C)c1ncnc2[nH]ccc12 (stereo unspecified)
[2]; [7]
  NF-kB SEAP reporter activity: 1.31
[2]; [8]
  NF-kB SEAP reporter activity: 1.05

## CC(=O)OC1CCC2(C)C(=CCC3C2CCC2(C)C(c4cccnc4)=CCC32)C1 (stereo unspecified)
[2]; [7]
  NF-kB SEAP reporter activity: 1.12
[2]; [8]
  NF-kB SEAP reporter activity: 1.05

## CC(=O)OC1CCC2(C)C(=CCC3C2CCC2(C)C(c4cccnc4)=CCC32)C1 (stereo unspecified) (library stock concentration (final ~1000-fold dilution): 10 mM)
[1]; agonist: LPS (TLR4) 0.1 ug/mL
  NF-kB SEAP reporter activity: 0.898
[1]; [4]
  NF-kB SEAP reporter activity: 1.06
[1]; [5]
  NF-kB SEAP reporter activity: 0.97
[1]; [6]
  NF-kB SEAP reporter activity: 1.97

## COc1cc2oc(=O)ccc2c(OC)c1CC(O)C(C)(C)O (stereo unspecified) (library stock concentration (final ~1000-fold dilution): 10 mM)
[1]; agonist: LPS (TLR4) 0.1 ug/mL
  NF-kB SEAP reporter activity: 1.11
[1]; [4]
  NF-kB SEAP reporter activity: 0.972
[1]; [5]
  NF-kB SEAP reporter activity: 1.08
[1]; [6]
  NF-kB SEAP reporter activity: 1.38

## COc1cc2oc(=O)ccc2c(OC)c1CC(O)C(C)(C)O (stereo unspecified)
[2]; [7]
  NF-kB SEAP reporter activity: 0.936
[2]; [8]
  NF-kB SEAP reporter activity: 0.984

## CC(C)(C)c1nc(-c2cccc(NS(=O)(=O)c3c(F)cccc3F)c2F)c(-c2ccnc(N)n2)s1.CS(=O)(=O)O
[2]; [8]
  NF-kB SEAP reporter activity: 1.93

## CC(C)(C)c1nc(-c2cccc(NS(=O)(=O)c3c(F)cccc3F)c2F)c(-c2ccnc(N)n2)s1
[2]; [9]
  NF-kB SEAP reporter activity: 2.07
[2]; [10]
  NF-kB SEAP reporter activity: 1.89

## CC(C)(C)c1nc(-c2cccc(NS(=O)(=O)c3c(F)cccc3F)c2F)c(-c2ccnc(N)n2)s1 (library stock concentration (final ~1000-fold dilution): 10 mM)
[3]; agonist: LPS (TLR4) 0.1 ug/mL
  NF-kB SEAP reporter activity: 3.02
[3]; [4]
  NF-kB SEAP reporter activity: 3.35
[3]; [5]
  NF-kB SEAP reporter activity: 2
[3]; [6]
  NF-kB SEAP reporter activity: 1.57

## CC(C)(C)c1nc(-c2cccc(NS(=O)(=O)c3c(F)cccc3F)c2F)c(-c2ccnc(N)n2)s1.CS(=O)(=O)O (library stock concentration (final ~1000-fold dilution): 10 mM)
[1]; agonist: LPS (TLR4) 0.1 ug/mL
  NF-kB SEAP reporter activity: 3.17
[1]; [4]
  NF-kB SEAP reporter activity: 3.05
[1]; [5]
  NF-kB SEAP reporter activity: 2.08
[1]; [6]
  NF-kB SEAP reporter activity: 1.78
